# Results from paper PMC7862700, “An all-to-all approach to the identification of sequence-specific readers for epigenetic DNA modifications on cytosine”.
# What was measured:
# Test in all cases: DAPPL (digital affinity profiling via proximity ligation, sequencing); 10 mM Tris-HCl pH 7.5, 50 mM NaCl, 1 mM DTT, 4% glycerol, room temperature, 30 min; GST-TFs on glutathione beads, 16-mer random dsDNA library, 0.1% formaldehyde crosslink after washing; high values mean tight binding
# FLI1 = molecular target: T1, FLI1 (Homo sapiens, UniProt Q01543 1-452); settings: protein: recombinant; tags: N-terminal GST; dsDNA, one strand shown
# T1 sequence: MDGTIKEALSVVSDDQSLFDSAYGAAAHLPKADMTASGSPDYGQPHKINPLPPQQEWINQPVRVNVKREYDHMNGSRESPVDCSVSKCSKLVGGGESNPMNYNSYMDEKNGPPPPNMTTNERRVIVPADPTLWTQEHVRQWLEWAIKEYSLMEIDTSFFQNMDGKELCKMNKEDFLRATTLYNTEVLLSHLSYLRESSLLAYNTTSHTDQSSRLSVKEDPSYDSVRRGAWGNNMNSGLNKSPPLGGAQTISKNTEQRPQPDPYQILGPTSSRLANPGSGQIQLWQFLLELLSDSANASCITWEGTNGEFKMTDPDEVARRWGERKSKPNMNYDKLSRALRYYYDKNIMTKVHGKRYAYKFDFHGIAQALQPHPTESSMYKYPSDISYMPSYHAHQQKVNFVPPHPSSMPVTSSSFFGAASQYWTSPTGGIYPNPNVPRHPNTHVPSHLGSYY
# In short: (§1)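 Pools of DNA-barcoded human transcription factors, expressed in yeast as GST fusions on glutathione beads and combined with a tag-only sample, were incubated with 200 nmole of a 16-mer random double-stranded DNA library. Incubation took 30 min at room temperature in Tris/NaCl/DTT/glycerol buffer and was followed by washing, 0.1% formaldehyde crosslinking, proximity ligation (BsaI/T4 ligase, 1 h, 37 °C), PCR amplification and sequencing on an Illumina NextSeq500. Binding signal is the ratio of a hexamer's read frequency for a factor to its frequency for the tag-only sample.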
# ELK1 = molecular target: T2, ELK1 (Homo sapiens, UniProt P19419 1-428); settings: protein: recombinant; tags: N-terminal GST; dsDNA, one strand shown
# T2 sequence: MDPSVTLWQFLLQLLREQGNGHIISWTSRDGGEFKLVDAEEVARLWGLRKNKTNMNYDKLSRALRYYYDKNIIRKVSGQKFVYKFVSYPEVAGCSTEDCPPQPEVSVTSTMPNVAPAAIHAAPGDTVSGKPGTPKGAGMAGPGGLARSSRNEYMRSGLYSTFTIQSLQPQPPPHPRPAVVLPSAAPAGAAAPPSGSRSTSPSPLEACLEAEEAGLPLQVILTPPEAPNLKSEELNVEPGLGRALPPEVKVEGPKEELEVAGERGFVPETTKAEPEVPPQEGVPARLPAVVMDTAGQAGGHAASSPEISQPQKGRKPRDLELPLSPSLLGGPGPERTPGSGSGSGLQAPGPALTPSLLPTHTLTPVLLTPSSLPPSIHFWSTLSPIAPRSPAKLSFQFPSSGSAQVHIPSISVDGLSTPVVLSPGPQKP
# In short: as §1
# GABPA = molecular target: T3, GABPA (Homo sapiens, UniProt Q06546 1-454); settings: protein: recombinant; tags: N-terminal GST; dsDNA, one strand shown
# T3 sequence: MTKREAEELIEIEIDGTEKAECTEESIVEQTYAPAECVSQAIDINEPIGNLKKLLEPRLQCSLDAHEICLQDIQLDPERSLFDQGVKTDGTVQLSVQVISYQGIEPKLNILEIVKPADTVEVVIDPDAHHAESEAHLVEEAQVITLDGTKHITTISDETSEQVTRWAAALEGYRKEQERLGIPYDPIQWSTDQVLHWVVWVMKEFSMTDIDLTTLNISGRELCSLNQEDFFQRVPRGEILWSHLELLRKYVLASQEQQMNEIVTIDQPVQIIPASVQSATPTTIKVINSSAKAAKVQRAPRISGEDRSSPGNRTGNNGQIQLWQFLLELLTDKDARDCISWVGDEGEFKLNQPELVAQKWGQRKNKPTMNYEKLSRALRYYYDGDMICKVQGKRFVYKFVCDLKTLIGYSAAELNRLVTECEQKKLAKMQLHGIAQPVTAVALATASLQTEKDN
# In short: as §1
# ERG = molecular target: T4, ERG (Homo sapiens, UniProt P11308 1-479); settings: protein: recombinant; tags: N-terminal GST; dsDNA, one strand shown
# T4 sequence: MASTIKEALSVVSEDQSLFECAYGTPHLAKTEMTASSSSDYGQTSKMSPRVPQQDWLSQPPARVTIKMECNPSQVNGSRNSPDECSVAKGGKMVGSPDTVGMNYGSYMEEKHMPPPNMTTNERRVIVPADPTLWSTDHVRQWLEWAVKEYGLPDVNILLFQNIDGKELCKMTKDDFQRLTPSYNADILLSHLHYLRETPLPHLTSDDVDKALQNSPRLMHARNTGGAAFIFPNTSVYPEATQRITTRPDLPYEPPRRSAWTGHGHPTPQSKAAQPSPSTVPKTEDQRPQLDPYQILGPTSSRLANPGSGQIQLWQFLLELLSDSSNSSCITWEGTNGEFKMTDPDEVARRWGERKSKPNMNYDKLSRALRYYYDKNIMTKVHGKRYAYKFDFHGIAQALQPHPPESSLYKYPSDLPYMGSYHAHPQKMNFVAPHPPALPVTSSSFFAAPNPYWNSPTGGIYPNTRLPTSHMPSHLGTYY
# In short: as §1
# ELF1 = ELF1 (Homo sapiens, UniProt P32519 1-619); settings: protein: recombinant; tags: N-terminal GST; dsDNA, one strand shown
# In short: as §1
# EHF = molecular target: T5, EHF (Homo sapiens, UniProt Q9NZC4 1-300); settings: protein: recombinant; tags: N-terminal GST; dsDNA, one strand shown
# T5 sequence: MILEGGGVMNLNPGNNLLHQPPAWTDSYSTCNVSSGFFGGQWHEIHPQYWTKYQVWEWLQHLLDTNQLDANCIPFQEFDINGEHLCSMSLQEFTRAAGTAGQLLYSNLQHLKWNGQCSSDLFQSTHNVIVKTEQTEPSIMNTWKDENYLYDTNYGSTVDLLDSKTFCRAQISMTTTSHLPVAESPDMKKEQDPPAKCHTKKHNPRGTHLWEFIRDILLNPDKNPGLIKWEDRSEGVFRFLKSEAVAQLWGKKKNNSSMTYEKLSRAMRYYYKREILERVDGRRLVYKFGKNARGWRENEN
# In short: as §1
# SPI1 = SPI1 (Homo sapiens, UniProt P17947 1-270); settings: protein: recombinant; tags: N-terminal GST; dsDNA, one strand shown
# In short: as §1
# SPIB = SPIB (Homo sapiens, UniProt Q01892 1-262); settings: protein: recombinant; tags: N-terminal GST; dsDNA, one strand shown
# In short: as §1
# ELK3 = molecular target: T6, ELK3 (Homo sapiens, UniProt P41970 1-407); settings: protein: recombinant; tags: N-terminal GST; dsDNA, one strand shown
# T6 sequence: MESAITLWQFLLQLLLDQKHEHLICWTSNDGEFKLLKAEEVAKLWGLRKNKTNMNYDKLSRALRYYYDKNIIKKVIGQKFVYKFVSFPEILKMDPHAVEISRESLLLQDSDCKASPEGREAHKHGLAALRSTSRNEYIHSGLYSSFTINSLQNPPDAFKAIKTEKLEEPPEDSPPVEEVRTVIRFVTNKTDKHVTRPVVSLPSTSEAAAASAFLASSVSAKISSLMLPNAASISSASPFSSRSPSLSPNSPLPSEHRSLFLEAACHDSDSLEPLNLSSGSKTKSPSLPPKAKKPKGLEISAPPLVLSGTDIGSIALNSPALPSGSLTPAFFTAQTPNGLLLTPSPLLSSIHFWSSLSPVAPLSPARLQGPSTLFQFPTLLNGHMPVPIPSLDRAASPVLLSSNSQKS
# In short: as §1
# FEV = molecular target: T7, FEV (Homo sapiens, UniProt Q99581 1-238); settings: protein: recombinant; tags: N-terminal GST; dsDNA, one strand shown
# T7 sequence: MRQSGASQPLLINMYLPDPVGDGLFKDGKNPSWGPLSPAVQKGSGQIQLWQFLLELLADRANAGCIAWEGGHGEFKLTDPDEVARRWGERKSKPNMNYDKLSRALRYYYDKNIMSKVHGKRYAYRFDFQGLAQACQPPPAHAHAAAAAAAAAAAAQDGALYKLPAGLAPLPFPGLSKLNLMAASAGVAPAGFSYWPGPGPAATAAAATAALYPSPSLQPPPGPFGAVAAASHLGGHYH
# In short: as §1
# ETV5 = ETV5 (Homo sapiens, UniProt P41161 1-510); settings: protein: recombinant; tags: N-terminal GST; dsDNA, one strand shown
# In short: as §1
# HSF1 = HSF1 (Homo sapiens, UniProt Q00613 1-529); settings: protein: recombinant; tags: N-terminal GST; chain copies: 3; dsDNA, one strand shown
# In short: as §1
# SPIC = molecular target: T8, SPIC (Homo sapiens, UniProt Q8N5J4 1-248); settings: protein: recombinant; tags: N-terminal GST; dsDNA, one strand shown
# T8 sequence: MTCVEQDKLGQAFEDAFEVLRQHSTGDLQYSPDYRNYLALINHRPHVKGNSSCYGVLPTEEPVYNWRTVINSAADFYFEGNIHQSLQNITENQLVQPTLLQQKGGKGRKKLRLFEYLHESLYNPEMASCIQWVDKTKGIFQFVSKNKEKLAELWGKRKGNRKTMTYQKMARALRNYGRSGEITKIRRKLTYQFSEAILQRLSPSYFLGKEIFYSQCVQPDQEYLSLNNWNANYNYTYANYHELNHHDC
# In short: as §1
# ELF4 = ELF4 (Homo sapiens, UniProt Q99607 1-663); settings: protein: recombinant; tags: N-terminal GST; dsDNA, one strand shown
# In short: as §1
# ELK4 = molecular target: T9, ELK4 (Homo sapiens, UniProt P28324-2 1-405); settings: protein: recombinant; tags: N-terminal GST; dsDNA, one strand shown
# T9 sequence: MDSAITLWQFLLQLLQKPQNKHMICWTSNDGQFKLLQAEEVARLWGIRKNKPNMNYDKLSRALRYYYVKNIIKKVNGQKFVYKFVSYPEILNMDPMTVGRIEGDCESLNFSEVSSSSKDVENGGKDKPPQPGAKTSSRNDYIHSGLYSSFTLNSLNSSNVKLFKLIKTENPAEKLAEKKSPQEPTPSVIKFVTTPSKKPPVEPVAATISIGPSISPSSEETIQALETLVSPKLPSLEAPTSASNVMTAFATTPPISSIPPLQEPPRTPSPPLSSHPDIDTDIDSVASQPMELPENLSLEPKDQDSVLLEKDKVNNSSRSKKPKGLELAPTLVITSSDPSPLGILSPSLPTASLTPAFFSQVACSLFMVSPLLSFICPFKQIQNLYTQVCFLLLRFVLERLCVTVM
# In short: as §1
# ETV2 = molecular target: T10, ETV2 (Homo sapiens, UniProt O00321 1-342); settings: protein: recombinant; tags: N-terminal GST; dsDNA, one strand shown
# T10 sequence: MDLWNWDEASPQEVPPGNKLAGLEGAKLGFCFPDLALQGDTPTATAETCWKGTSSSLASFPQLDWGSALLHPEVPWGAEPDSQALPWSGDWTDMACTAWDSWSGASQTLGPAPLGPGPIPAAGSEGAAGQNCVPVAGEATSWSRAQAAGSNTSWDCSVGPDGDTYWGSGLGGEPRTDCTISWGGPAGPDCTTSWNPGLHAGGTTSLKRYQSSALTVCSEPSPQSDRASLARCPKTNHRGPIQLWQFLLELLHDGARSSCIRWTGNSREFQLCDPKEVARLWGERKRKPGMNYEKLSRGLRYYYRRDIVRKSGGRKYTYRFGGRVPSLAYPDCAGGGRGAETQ
# In short: as §1
# ELF3 = molecular target: T11, ELF3 (Homo sapiens, UniProt P78545 1-371); settings: protein: recombinant; tags: N-terminal GST; dsDNA, one strand shown
# T11 sequence: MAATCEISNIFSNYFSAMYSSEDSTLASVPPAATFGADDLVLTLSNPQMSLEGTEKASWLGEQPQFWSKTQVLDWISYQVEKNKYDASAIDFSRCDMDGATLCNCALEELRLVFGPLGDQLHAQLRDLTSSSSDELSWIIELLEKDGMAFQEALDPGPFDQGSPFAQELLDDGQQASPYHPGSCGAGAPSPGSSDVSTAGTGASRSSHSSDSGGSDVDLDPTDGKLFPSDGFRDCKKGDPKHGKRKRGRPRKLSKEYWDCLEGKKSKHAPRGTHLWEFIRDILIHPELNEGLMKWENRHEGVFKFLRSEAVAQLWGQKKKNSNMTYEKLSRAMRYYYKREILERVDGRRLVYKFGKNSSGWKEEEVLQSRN
# In short: as §1
# CRX = CRX (Homo sapiens, UniProt O43186 1-299); settings: protein: recombinant; tags: N-terminal GST; dsDNA, one strand shown
# In short: as §1
# ETV1 = ETV1 (Homo sapiens, UniProt P50549 1-477); settings: protein: recombinant; tags: N-terminal GST; dsDNA, one strand shown
# In short: as §1
# Chain of HSF1 (Q00613 whole entry): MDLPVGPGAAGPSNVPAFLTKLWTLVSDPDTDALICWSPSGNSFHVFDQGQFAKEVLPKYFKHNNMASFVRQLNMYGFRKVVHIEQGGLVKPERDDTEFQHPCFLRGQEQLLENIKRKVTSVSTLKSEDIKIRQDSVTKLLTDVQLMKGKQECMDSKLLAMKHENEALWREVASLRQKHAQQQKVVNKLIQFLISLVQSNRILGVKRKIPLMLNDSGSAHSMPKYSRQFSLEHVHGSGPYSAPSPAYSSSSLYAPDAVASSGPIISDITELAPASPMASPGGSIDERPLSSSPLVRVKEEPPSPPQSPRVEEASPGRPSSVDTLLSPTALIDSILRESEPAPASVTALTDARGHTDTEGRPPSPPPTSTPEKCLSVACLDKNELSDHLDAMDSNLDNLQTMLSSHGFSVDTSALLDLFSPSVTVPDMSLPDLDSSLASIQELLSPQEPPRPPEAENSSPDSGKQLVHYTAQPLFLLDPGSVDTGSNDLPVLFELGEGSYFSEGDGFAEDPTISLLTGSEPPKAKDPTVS
# Chain of CRX (O43186 whole entry): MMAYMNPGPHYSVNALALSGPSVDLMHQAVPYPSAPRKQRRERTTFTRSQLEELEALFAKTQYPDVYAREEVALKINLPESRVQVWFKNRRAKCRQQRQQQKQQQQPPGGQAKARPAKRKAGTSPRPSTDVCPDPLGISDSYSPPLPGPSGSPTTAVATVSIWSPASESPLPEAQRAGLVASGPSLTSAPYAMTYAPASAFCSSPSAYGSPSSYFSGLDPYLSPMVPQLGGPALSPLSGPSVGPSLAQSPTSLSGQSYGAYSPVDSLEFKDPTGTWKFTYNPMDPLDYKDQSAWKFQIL
# Chain of ELF1 (P32519 whole entry): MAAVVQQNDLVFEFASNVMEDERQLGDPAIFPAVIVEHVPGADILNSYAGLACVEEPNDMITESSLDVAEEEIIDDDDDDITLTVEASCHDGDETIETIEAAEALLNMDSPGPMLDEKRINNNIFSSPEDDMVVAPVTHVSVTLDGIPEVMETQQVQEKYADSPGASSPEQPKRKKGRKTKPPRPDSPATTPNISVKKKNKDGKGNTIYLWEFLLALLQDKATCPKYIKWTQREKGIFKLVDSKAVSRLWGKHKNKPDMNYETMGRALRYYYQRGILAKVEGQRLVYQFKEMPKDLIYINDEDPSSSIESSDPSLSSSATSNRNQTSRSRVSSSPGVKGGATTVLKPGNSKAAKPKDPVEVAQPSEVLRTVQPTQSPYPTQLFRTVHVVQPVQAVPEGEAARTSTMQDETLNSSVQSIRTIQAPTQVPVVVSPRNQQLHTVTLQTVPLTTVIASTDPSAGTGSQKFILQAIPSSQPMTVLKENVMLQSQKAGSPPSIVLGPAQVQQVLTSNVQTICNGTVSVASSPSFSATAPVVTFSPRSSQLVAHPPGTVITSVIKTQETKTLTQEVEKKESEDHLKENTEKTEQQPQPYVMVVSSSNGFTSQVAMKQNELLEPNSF
# Chain of SPIB (Q01892 whole entry): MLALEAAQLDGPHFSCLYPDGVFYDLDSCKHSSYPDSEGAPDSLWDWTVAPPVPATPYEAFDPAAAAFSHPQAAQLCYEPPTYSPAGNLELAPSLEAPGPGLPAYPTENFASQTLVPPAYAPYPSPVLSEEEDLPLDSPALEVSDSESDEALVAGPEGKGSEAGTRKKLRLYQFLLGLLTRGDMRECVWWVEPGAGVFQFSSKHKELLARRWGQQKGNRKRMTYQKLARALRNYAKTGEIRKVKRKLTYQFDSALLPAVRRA
# Chain of ELF4 (Q99607 whole entry): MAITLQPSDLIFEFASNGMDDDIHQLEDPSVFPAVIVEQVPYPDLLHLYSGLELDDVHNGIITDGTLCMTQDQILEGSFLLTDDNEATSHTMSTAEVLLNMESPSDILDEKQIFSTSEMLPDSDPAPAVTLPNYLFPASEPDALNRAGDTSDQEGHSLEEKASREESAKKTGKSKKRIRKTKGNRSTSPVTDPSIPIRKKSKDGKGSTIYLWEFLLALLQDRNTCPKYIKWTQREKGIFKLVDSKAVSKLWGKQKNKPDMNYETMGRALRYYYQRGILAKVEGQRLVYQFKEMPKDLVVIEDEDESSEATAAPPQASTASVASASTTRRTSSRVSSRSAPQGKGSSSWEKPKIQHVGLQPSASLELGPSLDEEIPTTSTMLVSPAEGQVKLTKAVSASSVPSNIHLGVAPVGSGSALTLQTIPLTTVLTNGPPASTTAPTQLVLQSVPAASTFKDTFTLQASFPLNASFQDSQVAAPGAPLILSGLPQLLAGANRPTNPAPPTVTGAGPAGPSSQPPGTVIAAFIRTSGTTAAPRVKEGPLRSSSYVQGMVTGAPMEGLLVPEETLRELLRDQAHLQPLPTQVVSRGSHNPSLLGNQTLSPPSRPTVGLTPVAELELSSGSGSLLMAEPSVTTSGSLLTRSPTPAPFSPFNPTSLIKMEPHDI
# Chain of ETV5 (P41161 whole entry): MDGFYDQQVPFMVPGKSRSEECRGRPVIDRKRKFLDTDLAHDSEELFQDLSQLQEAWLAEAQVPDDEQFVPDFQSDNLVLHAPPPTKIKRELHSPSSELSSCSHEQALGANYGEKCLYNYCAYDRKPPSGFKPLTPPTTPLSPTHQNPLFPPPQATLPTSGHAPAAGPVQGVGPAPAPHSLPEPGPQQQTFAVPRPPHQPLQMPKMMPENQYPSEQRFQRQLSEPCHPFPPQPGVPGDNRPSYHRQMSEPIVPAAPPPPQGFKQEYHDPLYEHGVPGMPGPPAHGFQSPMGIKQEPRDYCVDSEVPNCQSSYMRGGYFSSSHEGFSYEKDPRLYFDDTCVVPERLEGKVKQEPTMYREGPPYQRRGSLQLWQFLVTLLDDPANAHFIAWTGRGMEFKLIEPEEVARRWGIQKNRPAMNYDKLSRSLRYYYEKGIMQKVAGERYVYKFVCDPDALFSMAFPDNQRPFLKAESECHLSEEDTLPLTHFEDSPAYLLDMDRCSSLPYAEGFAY
# Chain of ETV1 (P50549 whole entry): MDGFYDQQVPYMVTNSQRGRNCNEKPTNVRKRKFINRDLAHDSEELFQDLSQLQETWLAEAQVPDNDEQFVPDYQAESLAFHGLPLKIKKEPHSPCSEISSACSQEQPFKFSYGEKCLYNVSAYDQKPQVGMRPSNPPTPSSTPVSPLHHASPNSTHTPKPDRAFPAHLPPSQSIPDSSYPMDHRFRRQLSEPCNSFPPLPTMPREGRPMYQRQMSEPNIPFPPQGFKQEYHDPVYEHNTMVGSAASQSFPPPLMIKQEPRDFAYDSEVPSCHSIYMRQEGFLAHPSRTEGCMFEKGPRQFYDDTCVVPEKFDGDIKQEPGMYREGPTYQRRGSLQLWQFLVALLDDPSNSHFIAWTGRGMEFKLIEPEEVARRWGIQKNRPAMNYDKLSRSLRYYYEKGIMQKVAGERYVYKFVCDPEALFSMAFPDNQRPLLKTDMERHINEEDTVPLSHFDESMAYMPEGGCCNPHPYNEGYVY
sequence,measurement,setting,value
AGCTAC,binding signal,FLI1,"1.13 fold enrichment (6-mer frequency, TF over GST control)"
same,binding signal,ELK1,"1.11 fold enrichment (6-mer frequency, TF over GST control)"
same,binding signal,GABPA,"1.16 fold enrichment (6-mer frequency, TF over GST control)"
same,binding signal,ERG,"1.13 fold enrichment (6-mer frequency, TF over GST control)"
same,binding signal,ELF1,"1.15 fold enrichment (6-mer frequency, TF over GST control)"
same,binding signal,EHF,"1.22 fold enrichment (6-mer frequency, TF over GST control)"
same,binding signal,SPI1,"1.17 fold enrichment (6-mer frequency, TF over GST control)"
same,binding signal,SPIB,"1.19 fold enrichment (6-mer frequency, TF over GST control)"
same,binding signal,ELK3,"1.18 fold enrichment (6-mer frequency, TF over GST control)"
same,binding signal,FEV,"1.23 fold enrichment (6-mer frequency, TF over GST control)"
same,binding signal,ETV5,"1.21 fold enrichment (6-mer frequency, TF over GST control)"
same,binding signal,HSF1,"1.04 fold enrichment (6-mer frequency, TF over GST control)"
same,binding signal,SPIC,"1.21 fold enrichment (6-mer frequency, TF over GST control)"
same,binding signal,ELF4,"1.12 fold enrichment (6-mer frequency, TF over GST control)"
same,binding signal,ELK4,"1.25 fold enrichment (6-mer frequency, TF over GST control)"
same,binding signal,ETV2,"1.03 fold enrichment (6-mer frequency, TF over GST control)"
same,binding signal,ELF3,"1.34 fold enrichment (6-mer frequency, TF over GST control)"
same,binding signal,CRX,"1.04 fold enrichment (6-mer frequency, TF over GST control)"
same,binding signal,ETV1,"1.21 fold enrichment (6-mer frequency, TF over GST control)"
